In the library only some 3.7% were active in any assay of this set; here they are far more common.
Tau fibril ThT – tau fibrillization inhibition (ThT binding). Potency, µM (titrated, usually from 57.4 µM), for the others: at the highest dose activity, negative = inhibition, usual class: inhibitors. P10636. 2.1% of 270,000 active. AID 1460. recombinant tau K18 P301L, heparin-induced fibrillization, ThT fluorescence; note: % is set by controls: 0 for no effect and ±100 for the full control effect; nearly all actives have a fitted effect of over 55% in size
Target sequence (P10636 561-689 P618L limits assumed): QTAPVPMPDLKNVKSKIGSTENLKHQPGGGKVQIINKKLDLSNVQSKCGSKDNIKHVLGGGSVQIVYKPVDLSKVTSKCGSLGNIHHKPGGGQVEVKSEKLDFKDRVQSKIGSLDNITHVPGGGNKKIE
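Recombinant human tau K18 fragment […] carrying P301L, 15 uM unlabeled plus 0.24 uM Alexa 594-labeled, was fibrillized with 20 uM heparin in 100 mM sodium acetate pH 7 for 6 hr at 37 C; 30 uM ThT fluorescence read after 1 hr.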
Tau fluor counter – counter-screen for tau fibril formation inhibitors | tau K18 P301L (four-repeat tau fragment) Alexa594 fluorescence, heparin fibrillization | Potency, µM (doses to about 57.7 µM), for the others: at the top dose activity change, negative = decrease | 0.93% of 280,000 active; note: % is set by controls: 0 for no effect and ±100 for the full control effect; nearly all actives have a fitted effect of over 55% in size
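Human K18 P301L tau (15 uM unlabeled plus 0.24 uM Alexa 594-labeled, final) in 100 mM sodium acetate pH 7 was mixed with compound and 20 uM heparin and incubated 6 hr at 37 C.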
HttQ103 aggreg – inhibitors of mutant huntingtin aggregate formation in PC12 cells | PC12 HttQ103-GFP aggregates, Acumen cytometry, 40 h | Potency, µM (titrated, usually from 46.1 µM), for the others: top-dose activity change, negative = inhibition, usual class: inhibitors | 1.1% of 220,000 active; note: % is set by controls: 0 for no effect and ±100 for the full control effect; nearly all actives have a fitted effect of over 60% in size
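Read-out: GFP aggregate count by laser scanning cytometer (488 nm excitation, 500-530 nm emission, 1–25 µm objects >6 SD above background). Cells: PC12, inducible HTTex1-Q103-GFP, 100 nM tebufenozide; compounds titrated.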
HTT cytoprotect – protects HTT-Q103 PC12 cells, measured by ATP; 0.14% of 230,000 active; AID 1471; Potency, µM (doses to about 56.4 µM), for inactives: cytoprotection (ATP increase), most hits filed as activators; PC12 HTT-Q103 induced, cytoprotection, ATP luminescence, 40 h; note: % of control where 0% means no effect; nearly all actives have a fitted effect of over 45% in size
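Stable PC12 Q103-GFP cells in serum-supplemented, phenol red-free DMEM; induction by tebufenozide at 100 nM final; compound dose series; cell viability quantified luminescently from ATP.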
Tau fibril FP – tau fibrillization inhibition (FP). 0.39% of 280,000 active. P10636. Potency, µM (titrated, usually from 57.7 µM), inactives show top-dose activity, negative = inhibition, most hits filed as inhibitors. AID 1468. K18 P301L tau heparin fibrillization, Alexa594 FP, 6 h; note: % is set by controls: 0 for no effect and ±100 for the full control effect; nearly all actives have a fitted effect of over 55% in size
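Human K18 P301L fragment (15 uM unlabeled plus 0.24 uM Alexa 594-labeled) in 100 mM sodium acetate pH 7 with compound, aggregation induced by 20 uM heparin for 6 hr at 37 C. ThT (30 uM) added for 1 hr, then Alexa 594 FP read.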
An asterisk follows results filed as active; ? = inconclusive; . = not tested or not shown; [ ] = another dose, or the depositor's remark. Calls come from the whole dose curve; as a rule, active = well fitted curve in the direction sought with a large enough effect; inconclusive = small, poorly fitted or top-dose-only effect, or another doubt; inactive = no such curve, though single readings can be large; an effect the other way counts as inactive or inconclusive. Potency is the fitted concentration of half-maximal effect.

SMILES	Tau fibril ThT	Tau fluor counter	HttQ103 aggreg	HTT cytoprotect	Tau fibril FP
COc1ccccc1NC(=O)CSc1nncn2c1cc1sccc12	-3.6%	-7.5%	.	.	-7.6%
CC(=O)O[C@H]1CC(C)(C)C(=C=C/C(C)=C/C=C/C(C)=C/C=C/C=C(C)/C=C/C=C(\C)C(=O)C[C@@]23O[C@]2(C)C[C@@H](O)CC3(C)C)[C@](C)(O)C1	25.1µM*	-9.6%	-13.8%[9.22 µM]	-4.5%[10 µM]	?
CCN(Cc1ccccc1)c1ccc(/C=N/NS(=O)(=O)c2ccc(C)c([N+](=O)[O-])c2)cc1	?	7.08µM*[quencher]	-19.8%	-0.1%[10 µM]	?
CN(C)/N=C/C=C1\CC/C(=C\c2ccc(Br)cc2)C1=O	0.891µM*	?	-5.2%[9.22 µM]	-10.7%	-3.4%
CCOC(=O)C1CCCN(C(=O)Nc2ccccc2)C1 (stereo not given)	-15.7%	-14.2%	0.631µM*	.	-12.7%
Cc1ccnc(NS(=O)(=O)c2ccc(NC(=O)C(C)(C)Oc3ccc(Cl)cc3)cc2)n1	-9.0%	-6.2%	.	.	7.8%
O=C(CNc1ccc2ccccc2c1)N/N=C/c1ccc(OC(=O)/C=C/c2ccco2)cc1	5.01µM*	7.08µM*[quencher]	14.0%	-8.9%[10 µM]	-13.3%
CC(=O)c1c(C)[nH]c(C(=O)Nc2ccc(C)c(S(=O)(=O)Nc3ccc(C)cc3C)c2)c1C	-12.3%	22.4µM*[quencher]	-4.3%[9.22 µM]	-4.1%[10 µM]	?
COC(=O)c1cccc(N2CCCC2=O)c1	.	18.9%	13.7%[9.22 µM]	25.2%[10 µM]	1.0%
Cc1ccc(-n2c(=O)c3c(c4cc(C)ccc4n3C)n(CC(=O)Nc3ccc(F)cc3)c2=O)cc1	0.7%	-1.0%	.	.	-8.0%
O=C(O)c1ccc(C(=O)O)c(C(=O)Nc2ccc3c(c2)Cc2ccccc2-3)c1	.	.	.	-3.9%[10 µM]	.
Cc1cccc(-n2nc3c([n+]2[O-])CCc2nonc2-3)c1C	-1.7%	-1.2%	-1.1%	.	-3.0%
Cc1cccc(OCC(=O)NCCc2nc3ccccc3[nH]2)c1C	-5.9%	-12.7%	.	.	-13.1%
Cc1cc(S(=O)(=O)Nc2ccc(O)c(Sc3nc4ccccc4s3)c2)ccc1Cl	?	10µM*[quencher]	.	.	?
COc1ccc(C(Nc2ccccn2)c2ccc3ccc(C)nc3c2O)cc1C (stereo not given)	15.8µM*	-19.2%	.	.	2.8%
FC(F)Oc1ccc(-c2csc(NNC3=NCCCCC3)n2)cc1	28.2µM*	-29.1%	-11.0%	19.1%	?
COc1ccc(-c2noc(CSc3nc4ccccc4[nH]3)n2)cc1	4.3%	-3.1%	.	.	-3.9%
COc1cccc(N2CCN(C(=O)c3ccc4c(Cl)c5c(nc4c3)CCCC5)CC2)c1	?	-21.7%	.	.	-2.9%
CCOC(=O)c1c2c(c(=S)n(-c3ccccc3)c1N)CCC2	25.1µM*	?	-1.7%	-38.6%	?
CN(C)c1ccc(/C=C/C(=O)c2cccnc2)cc1	5.01µM*	?	9.9%[9.22 µM]	-3.4%[10 µM]	3.7%
Cn1c(=O)c2c(nc3n(-c4ccc(O)cc4)c(-c4ccc(Br)cc4)cn23)n(C)c1=O	-1.4%	-2.7%	.	.	3.6%
Cc1ccc(C)c(NC(=O)CN2CCCN(Cc3cccc(Cl)c3)S2(=O)=O)c1	-8.3%	-12.3%	.	.	7.9%
CCc1nc(SCC(=O)Nc2nc3c(s2)CCCC3)c2ccccc2n1	?	-13.3%	.	25.1µM*	2.7%
Cc1cc(Sc2ncnc(N)c2[N+](=O)[O-])ncn1	?	?	4.47µM*	6.6%[10 µM]	-2.2%
Oc1ccc(Cl)cc1C=Nc1cnc2ccccc2c1	.	.	.	1.3%[10 µM]	.
SMILES	Tau fibril ThT	Tau fluor counter	HttQ103 aggreg	HTT cytoprotect	Tau fibril FP
CC1=C(c2ccc(NN=C(C#N)C#N)cc2)NNC(=O)C1	.	.	12.6µM*	-52.1%	.
O=S1(=O)N[C@H]2CC[C@@H]3NS(=O)(=O)N[C@H]4CC[C@H](N1)N4S(=O)(=O)N23	.	.	.	-7.3%[10 µM]	.
COc1ccc(Nc2cc(C)c3ccccc3n2)cc1	?	?	-2.6%	-37.5%	9.8%
C=CCCCC	.	.	.	0.9%	.
CCOc1ccc(S(=O)(=O)N(C(=O)c2ccncc2)c2ccc3oc(C)c(C(=O)OC)c3c2)cc1	?	-20.4%	.	.	13.1%
Cc1cc(-c2ccccc2)nc(N/N=C/c2ccc([N+](=O)[O-])cc2)n1	7.08µM*	?	0.0282µM*	.	-12.4%
C=CC(=O)OCCCC	.	.	.	-6.0%	.
CCOc1ccc(NC(=O)Cn2c(=O)n(Cc3ccc(C(=O)NCc4ccc(C)cc4)cc3)c(=O)c3ccccc32)cc1	-0.2%	-23.4%	.	.	?
COc1cc(/C=C/C(=O)OCC(=O)Nc2ccc(C)c(S(=O)(=O)N3CCCCC3)c2)ccc1O	-8.3%	14.1µM*[quencher]	14.1%	2.4%[10 µM]	-3.4%
NC(=O)c1ccc(NC(=O)COC(=O)c2c3c(nc4ccccc24)/C(=C\c2cccs2)CCC3)cc1	-10.2%	?	?	3.5%[0.074 µM]	4.47µM*
CCNc1ncc2nc(-c3cn(C)c4ccccc34)c(=O)n(Cc3ccc(F)cc3)c2n1	.	.	.	25.1µM*	.
O=C(/C=C/c1ccncc1)c1ccc2c(c1)OCCO2	?	5.3%	-13.1%[9.22 µM]	-0.8%[10 µM]	-4.1%
Oc1ccccc1N=Nc1nc(-c2ccccc2)c(-c2ccccc2)[nH]1	4.47µM*	11.2µM*[quencher]	?	-56.4%[10 µM]	-5.5%
Cc1cc(C(C)(C)C)oc1C(=O)N(CC(=O)NC1CCCC1)Cc1ccccc1	-16.1%	-12.1%	-7.7%	28.3%[10 µM]	7.9%
O=C(O)c1cccc(N/N=C/C2=C(Cl)c3cc(Cl)ccc3SC2)c1	6.31µM*	?	0.0%	-3.1%	?
COc1ccccc1NS(=O)(=O)c1cc(NC(C)=O)ccc1N1CCCCC1	-2.0%	?	2.1%	-4.2%	-11.8%
Cc1ccc(Cl)cc1N1CCN(CCNC(=O)Nc2ccc(Cl)cc2)CC1	-1.1%	?	.	.	12.6µM*
Cc1ccc(C(=O)O)cc1-c1ccc(/C=C2/NC(=O)N(c3ccccc3)C2=O)o1	28.2µM*	-26.7%	19.3%	-18.6%	-14.2%
O=C(Cn1ncc2c3ccccc3n(Cc3cccc(Cl)c3)c2c1=O)Nc1ccc(F)cc1F	-6.2%	-8.9%	.	.	4.3%
CCOc1ccc(C(=O)Nc2ccc3oc(-c4cccc5ccccc45)nc3c2)cc1	?	-23.5%	.	.	?
COc1ccccc1NCC(=O)N/N=C/C=C/c1ccccc1	14.1µM*	?	20.2%	-4.9%[10 µM]	4.1%
Cc1ccccc1Nc1cc(C(=O)NC2CCC(C)CC2)c2ccccc2n1 (stereo not given)	-2.4%	-8.5%	.	.	0.8%
Cc1nc(NC(=O)c2ccccc2)sc1-c1csc(Nc2ccc(C(=O)O)cc2)n1	.	?	-26.1%[9.22 µM]	-2.3%[10 µM]	14.1%
CC(C)c1ccc(/C=N/N2CCN(c3ccccn3)CC2)cc1	12.6µM*	?	-3.5%[9.22 µM]	16.9%[10 µM]	-6.0%
